Measurements from PubChem BioAssay (EPA / NIEHS).
Records with an inconclusive call do not appear. Active and inactive are the calls of the source. Rule for the calls, unless noted: active = hit-call score of the fitted dose curve at least 0.9, where 1 is the maximum; inactive = score below 0.9.

How the values were obtained:
[1] = ATG_CRE_CIS: Attagene CIS-FACTORIAL HepG2 Assay for human cAMP Responsive Element (CRE) binding protein 3 (AID 2282926); settings: HepG2 CRE cis-reporter, Attagene multiplexed mRNA; actives raise or lower the signal
Method in brief: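 HepG2 cells transiently transfected with a multiplexed reporter library (CRE-driven unit among them) were dosed for 24 h. Reporter mRNA was quantified by RT-PCR, fluorescent labelling, HpaI digestion and capillary electrophoresis, with bidirectional fitting against DMSO baseline.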

[2] = molecular target: CCAAT/enhancer-binding protein beta (Homo sapiens) (UniProt P17676); assay: ATG_C_EBP_CIS: Attagene CIS-FACTORIAL HepG2 Assay for human CCAAT/Enhancer Binding Protein (C/EBP) beta (AID 2282927); settings: HepG2 Attagene cis-factorial transcription factor reporter; actives raise or lower the signal
Method in brief: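 Endogenous transcription factor activity in human liver HepG2 cells is inferred from induction of a CEBPB-linked reporter mRNA. Exposure lasts 24 h; activity is fitted in both directions relative to DMSO.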

[3] = ATG_CMV_CIS: Attagene CIS-FACTORIAL HepG2 Assay for human CMV (Internal Marker) (AID 2282928); settings: HepG2 CMV promoter reporter, transcription factor profiling; actives raise or lower the signal;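 note: endpoint acts as a background internal control marker rather than a target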
Method in brief: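 HepG2 cells transiently transfected with multiple cis-regulated reporter units; 24 h compound exposure. Reporter mRNA quantified by RT-PCR, 6-FAM primer-extension labeling, HpaI digestion and capillary electrophoresis; bidirectional fitting against DMSO baseline.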

[4] = ATG_DR4_LXR_CIS: Attagene CIS-FACTORIAL HepG2 Assay for human Liver X Receptor (LXR), DR4 submotif (AID 2282929); settings: HepG2 Attagene DR4 cis-reporter, mRNA transcription; actives raise or lower the signal
Method in brief: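 HepG2, transient MRTU transfection, cis-element (DR4) promoter; 24 h compound exposure; total RNA → oligo(dT) RT → PCR → 6-FAM primer extension → HpaI cut → CE. Gain/loss vs DMSO, bidirectional fit.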

[5] = molecular target: Aryl hydrocarbon receptor (Homo sapiens) (UniProt P35869); assay: ATG_Ahr_CIS: Attagene CIS-FACTORIAL HepG2 Assay for human Aryl Hydrocarbon Receptor (Ahr) (AID 2282930); settings: HepG2 AhR cis-factorial reporter transcription; actives raise or lower the signal
Method in brief: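 Transient MRTU transfection of HepG2 → 24 h compound exposure → total RNA, oligo(dT) RT → PCR, 6-FAM extension, HpaI cut → CE fluorescence. DMSO = baseline; bidirectional curve fit.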

[6] = ATG_AP_1_CIS: Attagene CIS-FACTORIAL HepG2 Assay for human Activator Protein 1 (AP-1) (AID 2282931); settings: HepG2 Attagene cis-factorial AP-1 reporter mRNA; actives raise or lower the signal
Method in brief: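 Transient MRTU transfection of HepG2 → 24 h chemical treatment → RNA isolation, RT-PCR, 6-FAM labelling, HpaI digest → capillary electrophoresis. Fit: bidirectional, DMSO negative control.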

[7] = ATG_AP_2_CIS: Attagene CIS-FACTORIAL HepG2 Assay for human Activator Protein 2 (AP-2) (AID 2282932); settings: HepG2 AP-2 cis-reporter, Attagene transcription factor profiling; actives raise or lower the signal
Method in brief: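 Step one: transient transfection of HepG2 with reporter transcription units. Step two: 24 h chemical exposure. Step three: RNA extraction, RT-PCR, labelled fragment analysis by capillary electrophoresis; DMSO serves as baseline.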

[8] = ATG_BRE_CIS: Attagene CIS-FACTORIAL HepG2 Assay for human Bone Morphogenetic Protein (BMP) Response Element (BRE) (AID 2282933); settings: HepG2 BMP response element reporter, Attagene transcription factor profiling; actives raise or lower the signal
Method in brief: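 Fluorescence-labelled reporter cDNA fragments, separated by capillary electrophoresis, gave the signal for this component of a 52-readout multiplex. HepG2 cells were transfected, exposed to chemicals for 24 h, and compared with DMSO using bidirectional fitting.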

[9] = molecular target: Retinoic acid receptor alpha (Homo sapiens) (UniProt P10276); assay: ATG_DR5_RAR_CIS: Attagene CIS-FACTORIAL HepG2 Assay for human Retinoic Acid Receptor Alpha (RARE), DR5 submotif (AID 2282934); settings: HepG2 Attagene cis-factorial RARE DR5 reporter, mRNA; actives raise or lower the signal
Method in brief: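 Transient MRTU transfection of HepG2; 24 h compound treatment; TriZol RNA, oligo(dT) RT, PCR, FAM labelling, capillary electrophoresis. Bidirectional fit vs DMSO. Endogenous TF activity at DR5 RARE.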

[10] = molecular target: Transcription factor E2F1 (Homo sapiens) (UniProt Q01094); assay: ATG_E2F_CIS: Attagene CIS-FACTORIAL HepG2 Assay for human E2F Transcription Factor 1 (AID 2282935); settings: HepG2 Attagene cis-reporter, E2F reporter RNA transcripts; actives raise or lower the signal
Method in brief: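 Total RNA from 24 h-treated, reporter-transfected HepG2 cells undergoes DNase I treatment, oligo(dT) reverse transcription, PCR and 6-FAM primer extension before capillary electrophoresis.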

[11] = ATG_E_Box_CIS: Attagene CIS-FACTORIAL HepG2 Assay for human Enhancer Box (E-box) (AID 2282936); settings: HepG2 E-box cis-reporter transcription, actives raise or lower the signal
Method in brief: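 DMSO served as negative control and baseline for bidirectional fitting. Human hepatoma HepG2 cells, transiently transfected with cis-reporter constructs, were dosed 24 h; reporter mRNA read by RT-PCR and capillary electrophoresis.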

[12] = ATG_M_61_CIS: Attagene CIS-FACTORIAL HepG2 Assay for M61 Transcription Factor (Internal Marker) (AID 2282937); settings: HepG2 Attagene CIS-FACTORIAL M61 internal marker reporter; actives raise or lower the signal
Method in brief: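 Human liver HepG2, transient MRTU transfection (cis promoter elements), 24 h compound. Total RNA → oligo(dT) RT → PCR → FAM label → HpaI → CE. Internal background marker; bidirectional fitting, DMSO = baseline.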

[13] = ATG_EGR_CIS: Attagene CIS-FACTORIAL HepG2 Assay for human Early Growth Response 1 (EGR1) (AID 2282938); settings: HepG2 Attagene CIS-FACTORIAL EGR reporter mRNA; actives raise or lower the signal
Method in brief: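 Transient transfection of human HepG2 with multiple cis-regulated reporter units, chemical exposure 24 h, total RNA isolated. Reverse transcription, PCR, fluorescent labelling and capillary electrophoresis quantify reporter transcripts; activity fitted bidirectionally against DMSO.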

[14] = ATG_M_19_CIS: Attagene CIS-FACTORIAL HepG2 Assay for M19 Transcription Factor (Internal Marker) (AID 2282939); settings: HepG2 Attagene CIS-FACTORIAL M19 internal marker reporter; actives raise or lower the signal
Method in brief: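 HepG2, MRTU transient transfection, 24 h dosing. Total RNA → RT-PCR → 6-FAM primer extension → HpaI digest → CE fluorescence. Bidirectional curve fit, DMSO negative control.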

[15] = ATG_ERE_CIS: Attagene CIS-FACTORIAL HepG2 Assay for Estrogen Response Element (ERE) (AID 2282940); settings: HepG2 ERE cis-reporter, Attagene RNA transcript; actives raise or lower the signal
Method in brief: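 After a 24 h chemical treatment, RNA from reporter-transfected HepG2 cells is reverse-transcribed, PCR-amplified and fluorescently labelled. Fragments separated by capillary electrophoresis give reporter signal; DMSO serves as negative control.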

[16] = ATG_Ets_CIS: Attagene CIS-FACTORIAL HepG2 Assay for human Erythroblast Transformation Specific (ETS) (AID 2282941); settings: HepG2 ETS cis-reporter transcription, actives raise or lower the signal
Method in brief: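 HepG2 cells transiently transfected with cis-promoter reporter transcription units were dosed for 24 h; reporter mRNA was measured by RT-PCR, 6-FAM primer extension, HpaI digestion and capillary electrophoresis, with bidirectional fitting against DMSO baseline.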

[17] = molecular target: Hepatocyte nuclear factor 3-beta (Homo sapiens) (UniProt Q9Y261); assay: ATG_FoxA2_CIS: Attagene CIS-FACTORIAL HepG2 Assay for human Forkhead box A2 (FOXA2) (AID 2282942); settings: HepG2 cis-reporter transcription factor activity, 24 h; actives raise or lower the signal
Method in brief: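 Transient MRTU transfection of HepG2 liver cells; 24 h treatment; total RNA → oligo(dT) RT → PCR → FAM primer extension → HpaI cut → CE. Bidirectional fit vs DMSO.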

[18] = ATG_FoxO_CIS: Attagene CIS-FACTORIAL HepG2 Assay for human Forkhead box O (FoxO) (AID 2282943); settings: HepG2 Attagene cis-reporter, FoxO element, mRNA; actives raise or lower the signal
Method in brief: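 HepG2, transient MRTU transfection (cis element, endogenous TFs). Dose 24 h. TriZol RNA → oligo(dT) RT → PCR → 6-FAM primer extension → HpaI cut → CE. Gain/loss vs DMSO.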

[19] = ACEA_ER_80hr: ACEA Biosciences xCELLigence Real-Time Cell Analysis on Estrogen Receptor Agonism for Proliferation (AID 2282667; active = hit-call score of the fitted dose curve at least 0.9, where 1 is the maximum); settings: T47D proliferation, impedance (xCELLigence), 80 h
Method in brief: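 T47D human breast cells were seeded on electrode plates, monitored overnight, then exposed continuously to compounds in eight-point 1:4 dilutions from 100 uM (max 0.5% DMSO). Impedance-based growth was read at 80 h, fitted upward relative to DMSO.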

[20] = ATG_GATA_CIS: Attagene CIS-FACTORIAL HepG2 Assay for human GATA Binding Protein (AID 2282944); settings: HepG2 GATA cis-element reporter, Attagene multiplex mRNA; actives raise or lower the signal
Method in brief: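 Cells: HepG2, transiently transfected with cis-regulated reporter transcription units. Exposure: 24 h. Detection: RT-PCR plus capillary electrophoresis of FAM-labeled fragments. Analysis: bidirectional, DMSO as baseline.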

Measured: AC50

Aryl hydrocarbon receptor (Homo sapiens), sequence (P35869 whole entry, looked up): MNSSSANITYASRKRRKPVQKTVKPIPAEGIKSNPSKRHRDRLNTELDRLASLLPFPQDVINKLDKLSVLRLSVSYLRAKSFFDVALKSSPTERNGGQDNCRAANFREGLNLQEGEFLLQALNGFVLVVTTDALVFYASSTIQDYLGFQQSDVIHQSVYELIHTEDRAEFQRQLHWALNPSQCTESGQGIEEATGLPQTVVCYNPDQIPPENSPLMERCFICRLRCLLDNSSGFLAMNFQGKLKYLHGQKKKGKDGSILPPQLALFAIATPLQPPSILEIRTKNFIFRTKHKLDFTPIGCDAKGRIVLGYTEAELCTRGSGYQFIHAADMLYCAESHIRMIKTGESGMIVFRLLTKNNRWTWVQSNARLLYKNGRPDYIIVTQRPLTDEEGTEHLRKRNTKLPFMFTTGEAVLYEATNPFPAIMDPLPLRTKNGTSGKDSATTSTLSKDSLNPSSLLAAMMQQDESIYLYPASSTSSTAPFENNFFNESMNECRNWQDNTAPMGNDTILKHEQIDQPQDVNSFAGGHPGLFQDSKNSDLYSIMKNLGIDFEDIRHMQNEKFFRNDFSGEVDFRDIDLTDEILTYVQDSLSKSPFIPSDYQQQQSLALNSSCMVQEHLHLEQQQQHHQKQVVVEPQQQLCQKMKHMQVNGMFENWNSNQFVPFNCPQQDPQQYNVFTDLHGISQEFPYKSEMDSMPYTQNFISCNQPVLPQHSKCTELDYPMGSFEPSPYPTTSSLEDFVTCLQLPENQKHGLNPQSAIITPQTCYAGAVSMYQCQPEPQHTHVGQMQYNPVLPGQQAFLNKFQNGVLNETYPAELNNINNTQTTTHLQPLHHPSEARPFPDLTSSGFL
Transcription factor E2F1 (Homo sapiens), sequence (Q01094 whole entry, looked up): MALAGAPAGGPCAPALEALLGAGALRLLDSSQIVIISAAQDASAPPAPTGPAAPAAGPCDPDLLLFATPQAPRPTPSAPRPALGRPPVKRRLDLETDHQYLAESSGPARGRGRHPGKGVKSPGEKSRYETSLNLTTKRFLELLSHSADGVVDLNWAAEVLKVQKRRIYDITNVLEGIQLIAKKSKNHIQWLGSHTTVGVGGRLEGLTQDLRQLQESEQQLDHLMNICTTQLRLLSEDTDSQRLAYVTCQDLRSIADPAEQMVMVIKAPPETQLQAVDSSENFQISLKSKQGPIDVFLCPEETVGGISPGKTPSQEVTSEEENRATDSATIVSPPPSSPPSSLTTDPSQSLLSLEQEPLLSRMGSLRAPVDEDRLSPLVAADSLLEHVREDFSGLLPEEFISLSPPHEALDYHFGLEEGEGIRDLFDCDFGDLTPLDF
Retinoic acid receptor alpha (Homo sapiens), sequence (P10276 whole entry, looked up): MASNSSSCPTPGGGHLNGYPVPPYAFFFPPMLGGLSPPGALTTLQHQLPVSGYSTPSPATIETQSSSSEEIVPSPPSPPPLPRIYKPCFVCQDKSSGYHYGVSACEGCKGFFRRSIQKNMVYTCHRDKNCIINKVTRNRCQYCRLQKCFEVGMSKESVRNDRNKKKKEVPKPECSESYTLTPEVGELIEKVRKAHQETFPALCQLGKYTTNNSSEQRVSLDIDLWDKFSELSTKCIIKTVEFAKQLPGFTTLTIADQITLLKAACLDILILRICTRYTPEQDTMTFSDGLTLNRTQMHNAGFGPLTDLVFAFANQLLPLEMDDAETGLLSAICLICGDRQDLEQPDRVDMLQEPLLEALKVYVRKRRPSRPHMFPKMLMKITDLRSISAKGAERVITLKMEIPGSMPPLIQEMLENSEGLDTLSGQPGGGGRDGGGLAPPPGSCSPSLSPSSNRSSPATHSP
Hepatocyte nuclear factor 3-beta (Homo sapiens), sequence (Q9Y261 whole entry, looked up): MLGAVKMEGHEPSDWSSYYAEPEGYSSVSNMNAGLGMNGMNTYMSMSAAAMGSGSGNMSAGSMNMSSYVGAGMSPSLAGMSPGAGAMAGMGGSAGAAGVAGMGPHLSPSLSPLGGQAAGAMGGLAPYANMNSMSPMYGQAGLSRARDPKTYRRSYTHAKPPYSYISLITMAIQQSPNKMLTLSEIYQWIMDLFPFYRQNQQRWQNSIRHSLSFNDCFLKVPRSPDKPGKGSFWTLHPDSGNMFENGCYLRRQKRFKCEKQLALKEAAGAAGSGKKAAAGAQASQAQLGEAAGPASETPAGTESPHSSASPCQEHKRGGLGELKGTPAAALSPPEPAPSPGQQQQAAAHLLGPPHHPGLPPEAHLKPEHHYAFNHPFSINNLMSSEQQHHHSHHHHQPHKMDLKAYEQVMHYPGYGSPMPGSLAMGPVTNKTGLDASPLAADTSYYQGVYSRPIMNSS
CCAAT/enhancer-binding protein beta (Homo sapiens), sequence (P17676 whole entry, looked up): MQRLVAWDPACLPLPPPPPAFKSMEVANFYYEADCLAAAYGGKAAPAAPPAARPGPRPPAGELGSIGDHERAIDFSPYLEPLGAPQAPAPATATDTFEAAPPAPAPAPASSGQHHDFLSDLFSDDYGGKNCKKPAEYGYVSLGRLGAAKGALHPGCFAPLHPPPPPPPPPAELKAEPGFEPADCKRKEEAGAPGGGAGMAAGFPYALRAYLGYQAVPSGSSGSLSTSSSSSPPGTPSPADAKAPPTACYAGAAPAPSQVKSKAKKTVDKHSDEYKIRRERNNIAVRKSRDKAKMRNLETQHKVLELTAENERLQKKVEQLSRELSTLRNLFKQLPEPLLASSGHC

Cc1c(O)cccc1O
active: [5] 37.8 µM | [15] 61.4 µM
not listed: [19] | [20]
inactive: all other assays above

O=C(Oc1ccccc1)c1ccccc1O
not listed: [2] | [20]
inactive: all other assays above

CCCCC/C=C\C/C=C\CCCCCCCC(=O)O
active: [4] 76.9 µM | [5] 100 µM | [6] 153 µM | [13] 72.5 µM
not listed: [2]
inactive: all other assays above

COCC(=O)O
not listed: [2] | [4] | [7] | [20]
inactive: all other assays above

CC(C)c1ccc2ncccc2c1
active: [3] 53.5 µM
not listed: [2] | [10] | [15] | [17]
inactive: all other assays above

CCCCNS(=O)(=O)c1ccc(C)cc1
not listed: [2] | [11]
inactive: all other assays above

CCCCCCCCC(CO)CCCCCC (stereo not drawn)
active: [1] 100 µM | [3] 8.41 µM | [4] 53 µM | [10] 189 µM | [11] 34.3 µM | [16] 173 µM | [20] 65.5 µM
not listed: [2] | [7]
inactive: all other assays above
